PubChem BioAssay

Assays:
[1] = system: Human papillomavirus type 1a protein E7 (residues 44-93); test: HPV1a E7 fragment binders on microarrays, primary screen, biochemical, small-molecule microarray, residues 44-93, 635 nm fluorescence (AID 1108); settings: small-molecule microarray binding, fluorescence 635 nm; higher = more signal;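 also: E7 fragment applied at 1 µg/mL in TBST for 1 h at 4 C; score combines spot fluorescence with its signal to noise ratio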
[2] = modulators of HCV replicon luciferase signal, primary screen, HCV replication inhibitor project, Huh7 cells, luciferase reporter (AID 1109); settings: 48 h, higher = more signal;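 also: huh7 hepatoma cells harbouring a luciferase neomycin HCV replicon reporter; luciferase luminescence as measure of HCV replicon replication; test concentration not given here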
[3] = biological target: Left-right determination factor 2 (Homo sapiens) (UniProt O00292); test: LEFTY2 binders on small-molecule microarrays, primary screen, biochemical, small-molecule microarray, 635 nm fluorescence scan (AID 1110); settings: LEFTY2 binding, higher = more signal
[4] = biological target: Calmodulin-1 (Homo sapiens) (UniProt P0DP23); test: CALM1 binders on microarrays, EGTA buffer, profiling panel, biochemical, small-molecule microarray, Cy5-labelled CALM1 (AID 1111); settings: Cy5-CALM1 binding fluorescence, higher = more signal;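 also: labelled calmodulin applied in Tris saline Tween buffer holding calcium plus EGTA and DTT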
[5] = biological target: Calmodulin-1 (Homo sapiens) (UniProt P0DP23); test: calcium-bound CALM1 binders on microarrays, profiling panel, artefact control for SMM control-protein annotation, biochemical, small-molecule microarray, Cy5-labelled CALM1, plus calcium (AID 1112); settings: Cy5-CALM1 binding fluorescence, higher = more signal;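 also: score merges spot fluorescence with signal to noise from triplicate slides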
[6] = small-molecule microarray binders of probe aWnt5a, primary screen, biochemical, biotinylated probe, 635/667 nm fluorescence (AID 1113); settings: higher = more signal;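 also: score merges 667 nm fluorescence intensity with signal-to-noise per printed feature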
[7] = small-molecule microarray binders of probe aShh, primary screen, biochemical, biotinylated probe, 635/667 nm fluorescence (AID 1114); settings: higher = more signal;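 also: probe is biotin-labelled aShh protein from a stem cell growth factor screen; measures binding of labelled protein to compounds printed on the slide; score merges feature fluorescence at 667 nm with signal-to-noise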
[8] = small-molecule microarray binders of probe aNog, primary screen, biochemical, biotinylated probe, 635/667 nm fluorescence (AID 1115); settings: higher = more signal;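 also: probe is biotinylated aNog protein used at 0.15 µg/mL for 1 h at 4 C; z-score combines 667 nm fluorescence of each spot with its signal to noise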
[9] = biological target: Torsin-1A-interacting protein 1 (Homo sapiens) (UniProt Q5JTV8); test: LAP1 binders from COS7 cell lysate, primary screen, small-molecule microarray, 635/667 nm fluorescence (AID 1116); settings: COS7-hLAP1 lysate binding, 635 nm fluorescence, higher = more signal
[10] = biological target: Alpha-bungarotoxin (Bungarus multicinctus) (UniProt P60615); test: alpha-bungarotoxin binders on microarray, profiling panel, artefact control for SMM control protein annotation, biochemical, small-molecule microarray, Alexa647 label, 635/667 nm fluorescence (AID 1117); settings: alpha-BTX-A647 binding fluorescence, higher = more signal
Chain of Alpha-bungarotoxin (Bungarus multicinctus) (P60615 whole entry, looked up): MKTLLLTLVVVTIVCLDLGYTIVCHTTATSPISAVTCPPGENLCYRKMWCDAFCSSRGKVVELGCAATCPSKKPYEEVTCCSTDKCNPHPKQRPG

Chain of Torsin-1A-interacting protein 1 (Homo sapiens) (Q5JTV8 whole entry, looked up): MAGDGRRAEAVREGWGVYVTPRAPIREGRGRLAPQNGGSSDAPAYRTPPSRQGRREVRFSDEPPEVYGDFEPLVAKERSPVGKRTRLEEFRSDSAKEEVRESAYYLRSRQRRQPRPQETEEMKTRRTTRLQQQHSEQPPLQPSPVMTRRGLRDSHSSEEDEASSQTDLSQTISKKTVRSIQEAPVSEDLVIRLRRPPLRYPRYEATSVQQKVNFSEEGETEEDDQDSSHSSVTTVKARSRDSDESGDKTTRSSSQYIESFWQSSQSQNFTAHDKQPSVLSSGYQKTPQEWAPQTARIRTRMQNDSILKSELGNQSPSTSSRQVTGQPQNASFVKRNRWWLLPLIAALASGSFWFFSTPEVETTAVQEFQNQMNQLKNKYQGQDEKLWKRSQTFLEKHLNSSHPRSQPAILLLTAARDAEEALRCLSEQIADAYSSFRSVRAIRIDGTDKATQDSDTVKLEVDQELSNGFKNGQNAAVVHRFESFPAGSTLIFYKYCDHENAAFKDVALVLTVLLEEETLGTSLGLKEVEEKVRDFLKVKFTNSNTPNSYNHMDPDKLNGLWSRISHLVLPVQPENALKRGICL
Chain of Left-right determination factor 2 (Homo sapiens) (O00292 whole entry, looked up): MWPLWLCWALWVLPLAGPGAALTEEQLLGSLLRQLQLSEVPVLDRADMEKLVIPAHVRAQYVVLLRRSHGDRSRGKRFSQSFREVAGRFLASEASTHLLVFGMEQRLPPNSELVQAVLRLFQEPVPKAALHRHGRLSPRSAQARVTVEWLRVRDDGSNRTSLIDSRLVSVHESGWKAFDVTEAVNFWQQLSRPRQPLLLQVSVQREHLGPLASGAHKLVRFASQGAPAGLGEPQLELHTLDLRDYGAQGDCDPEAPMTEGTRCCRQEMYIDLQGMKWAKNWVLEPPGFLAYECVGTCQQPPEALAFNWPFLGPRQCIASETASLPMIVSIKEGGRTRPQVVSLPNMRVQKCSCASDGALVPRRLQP

| SMILES | composite z-score [1] | z-score [2] | composite z-score [3] | composite z-score [4] | composite z-score [5] | composite z-score [6] | composite z-score [7] | composite z-score [8] | composite z-score [9] | composite z-score [10] |
| --- | --- | --- | --- | --- | --- | --- | --- | --- | --- | --- |
| C=C(COC)/C(=C/C[C@H](OC(=O)c1ccncc1)c1cccc(OCCO)c1)c1cc(C(=O)OC)ccc1OC | -1.16 | -1.67 | 0.229 | -0.0871 | -0.46 | -0.156 | -0.0769 | -0.104 | 0.516 | 1.29 |
| CC(C)(C)OC(=O)CC[C@]1(C(=O)N2CCCCC2)N=C(c2ccc(OCCCO)cc2)O[C@H]1c1ccccc1N=[N+]=[N-] | 1.43 | 0.6 | 0.376 | 2.25 | 1.38 | 0.152 | -0.385 | 0.207 | 1.47 | 0.823 |
| CC(c1ccccc1)C(O)C1C=CC2C(=O)NC(=O)C2N1Nc1ccccn1 (stereo not given) | 1.35 | 0.355 | 0.313 | -0.104 | -0.487 | -0.0478 | -0.138 | 0.496 | 0.903 | 0.672 |
| COC(=O)[C@]1(Cc2ccccc2N=[N+]=[N-])N=C(c2ccc(OCCCO)cc2)O[C@@H]1c1ccccc1N=[N+]=[N-] | -0.0688 | -3.52 | -0.0072 | -0.062 | -0.374 | -0.129 | -0.138 | -0.51 | 0.412 | 0.019 |
| C=CC[C@@]1(C(=O)N2CCOCC2)N=C(c2ccc(OCCCO)cc2)O[C@@H]1c1ccccc1N=[N+]=[N-] | 1.45 | -1.82 | 0.37 | 1.83 | 0.904 | 0.171 | -0.043 | 1.82 | 1.47 | 1.8 |
| CCOC(=O)C[C@H]1[C@H](OC(=O)Cc2ccc3c(c2)OCO3)[C@@H](NC(=O)c2ccc(-c3ccccc3)cc2)c2cc(OCCCO)ccc2N1C(=O)c1ccccc1 | 1.06 | -1.25 | 0.525 | 0.326 | -0.0305 | -0.113 | 0.0483 | -0.287 | 0.42 | 0.815 |
| COc1ccc([Si](C)(C)[C@@H]2[C@@H](CC(=O)N(CCO)Cc3ccccc3)O[C@]3(C(=O)N(C)c4ccccc43)[C@H]2C)cc1 | 0.906 | -3.95 | 0.813 | 0.773 | -0.193 | -0.0721 | 0.366 | 0.422 | 0.44 | 0.805 |
| CCOC(=O)C1=C[C@@H](C(C)C)N(S(=O)(=O)c2ccc(C)cc2)[C@H]1c1ccc(C(C)C)cc1 | 1.35 | -2.16 | 0.524 | 1.33 | -0.144 | -0.0735 | -0.138 | -0.58 | 0.324 | 1.1 |
| O=C1C2C=CC(C(O)c3ccc(-c4ccccc4)s3)N(n3cnnc3)C2C(=O)N1Cc1ccccc1 (stereo not given) | 0.423 | -0.602 | -0.253 | -0.164 | -0.377 | -0.096 | 0.0062 | 0.141 | 0.585 | 0.399 |
| CCOC(=O)[C@H]1C[C@H]2O[C@@]23C[C@H]1C(=O)N1CCCC1[C@@H]3O[Si](C)(C)C(C)(C)C (stereo not given in full) | -0.917 | -0.633 | -0.0688 | -0.821 | -0.392 | -0.184 | -0.138 | -0.202 | -0.132 | -0.789 |
| C=CCN1C(=O)[C@]2(O[C@H](CCO)[C@@H]([Si](C)(C)c3ccc(OC)cc3)[C@@H]2C)c2cc(NC(=O)[C@H](C)O)ccc21 | 0.942 | -4.97 | 0.0707 | 0.737 | -0.217 | -0.0799 | 0.13 | -0.204 | 0.925 | 0.69 |
| COC(=O)C[C@H]1O[C@]2(C(=O)N(Cc3ccccc3)c3ccc(NC(C)=O)cc32)[C@@H](C)[C@@H]1[Si](C)(C)c1ccc(OC)cc1 | 0.866 | -2.23 | 0.104 | 0.403 | -0.352 | -0.096 | -0.2 | 0.188 | 0.538 | 0.226 |
| COC(=O)[C@@]1(Cc2ccccc2)[C@H]2c3cc(C(=O)N(C)C)n(Cc4cc(C)n(C)n4)c3C[C@H]2CN1C(=O)c1ccccc1 | 1.02 | -0.995 | -0.279 | 1.8 | 0.908 | -0.319 | -0.465 | -0.199 | 3.2 | 0.285 |
| COCCOC(=O)N1C(=O)[C@@]2(c3cc(C#CCNC(N)=O)ccc31)[C@H](c1ccc(O)cc1)N1[C@H](c3ccccc3)[C@H](c3ccccc3)OC(=O)[C@H]1[C@@H]2C(=O)NC[C@H](O)c1ccccc1 | 0.83 | -0.703 | 0.952 | 0.288 | 0.0058 | 0.0026 | -0.119 | -0.287 | 1.1 | 0.834 |
